Assay [1] has as its target Glucocorticoid receptor (Homo sapiens) (UniProt P04150). The experiment in a line: ATG_GR_TRANS: Attagene TRANS-FACTORIAL HepG2 Assay for human Glucocorticoid Receptor (GR) (AID 2282978; active means hit-call score of the fitted dose curve at least 0.9, where 1 is the maximum;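 further: activators score as hits since higher reporter transcript over DMSO is fitted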). To be noted: HepG2 Attagene TRANS GR reporter, mRNA transcription. In short, it runs like this: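 Exogenous NR-GAL4 fusion activity was assessed through induced GAL4-UAS reporter transcripts in transfected human HepG2 cells, quantified after 24 h by RT-PCR and fluorescent capillary electrophoresis with DMSO as baseline.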

The target in assay [2] is Bile acid receptor (Homo sapiens) (UniProt Q96RI1). Kind of assay: ATG_FXR_TRANS: Attagene TRANS-FACTORIAL HepG2 Assay for Farnesoid X Receptor (FXR) (AID 2282979; active means hit-call score of the fitted dose curve at least 0.9, where 1 is the maximum;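 further: hits raise reporter mRNA above DMSO so AC50 marks FXR activation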). To be noted: HepG2 Attagene TRANS FXR-GAL4 reporter transcription. In short, it runs like this: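 Reporter transcripts from transfected HepG2 cells were measured 24 h after dosing, using RT-PCR with capillary electrophoresis of 6-FAM-labelled fragments. The read-out reflects activity of exogenous FXR-Gal4 chimera on GAL4-UAS units, with induction relative to DMSO.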

The target in assay [3] is Oxysterols receptor LXR-alpha (Homo sapiens) (UniProt Q13133). The experiment in a line: ATG_LXRa_TRANS: Attagene TRANS-FACTORIAL HepG2 Assay for human Liver X Receptor alpha (LXRa) (AID 2282980; active means hit-call score of the fitted dose curve at least 0.9, where 1 is the maximum). To be noted: HepG2 Attagene TRANS reporter, LXRa transactivation. In short, it runs like this:
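Chemical-induced reporter mRNA measured by RT-PCR with fluorescent labelling and capillary electrophoresis after 24 h dosing of transiently transfected HepG2 cells expressing exogenous NR-Gal4 chimeras; increases scored against DMSO baseline.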

Assay [4] has as its target Oxysterols receptor LXR-beta (Homo sapiens) (UniProt P55055). Kind of assay: ATG_LXRb_TRANS: Attagene TRANS-FACTORIAL HepG2 Assay for human Liver X Receptor beta (LXRb) (AID 2282981; active means hit-call score of the fitted dose curve at least 0.9, where 1 is the maximum). To be noted: HepG2 Attagene TRANS GAL4-LXRb reporter, mRNA. In short, it runs like this:
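Gain-of-signal mRNA reporter endpoint, DMSO as negative control. Transiently transfected HepG2 cells carrying the NR-Gal4 chimera and GAL4-UAS reporter units were treated 24 h; transcripts quantified by RT-PCR and capillary electrophoresis fluorescence.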

Assay [5] in a line: ATG_M_06_TRANS: Attagene TRANS-FACTORIAL HepG2 Assay for M06 Transcription Factor (Internal Marker) (AID 2282983; active means hit-call score of the fitted dose curve at least 0.9, where 1 is the maximum). To be noted: HepG2 Attagene TRANS M06 internal marker reporter. In outline: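 Cells: HepG2, transient multi-reporter transfection. Exposure: 24 h. Detection: RT-PCR, 6-FAM labelling, HpaI digestion (2 h, 37 °C), capillary electrophoresis. Baseline: DMSO.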
Assay [6] can be described thus: ATG_M_32_TRANS: Attagene TRANS-FACTORIAL HepG2 Assay for M32 Transcription Factor (Internal Marker) (AID 2282984; active means hit-call score of the fitted dose curve at least 0.9, where 1 is the maximum;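 further: transcript level of a background control reporter unit measured by RT-PCR and capillary electrophoresis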). To be noted: HepG2 Attagene TRANS M32 internal marker reporter. In outline: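 Capillary electrophoresis of 6-FAM-labelled reporter fragments gives the signal; data fitted for gain over DMSO negative control. Source: HepG2 cells bearing transient multiple reporter transcription units, 24 h exposure.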

Assay [7] concerns the target Nuclear receptor subfamily 4 group A member 2 (Homo sapiens) (UniProt P43354). The experiment in a line: ATG_NURR1_TRANS: Attagene TRANS-FACTORIAL HepG2 Assay for human Nuclear Receptor Related Protein 1 (NURR1) (AID 2282985; active means hit-call score of the fitted dose curve at least 0.9, where 1 is the maximum). To be noted: HepG2 Attagene TRANS reporter, mRNA readout. In outline:
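HepG2 / transient MRTU transfection / 24 h compound exposure / RT-PCR + CE fluorescence of reporter mRNA / gain-of-signal vs DMSO.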

Assay [8] addresses Transcriptional activator Myb (Homo sapiens) (UniProt P10242). Kind of assay: ATG_Myb_CIS: Attagene CIS-FACTORIAL HepG2 Assay for human Myeloblastosis (Myb) Proto-Oncogene Transcription Factor (AID 2282986). To be noted: HepG2 Attagene CIS-FACTORIAL Myb reporter transcription; actives raise or lower the signal. In short, it runs like this:
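In this HepG2 transient-transfection format, cis-regulated reporter mRNA is quantified 24 h post-dosing by RT-PCR with capillary electrophoresis, fitted bidirectionally to DMSO baseline.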

In assay [9] the target is Nuclear respiratory factor 1 (Homo sapiens) (UniProt Q16656). The experiment in a line: ATG_NRF1_CIS: Attagene CIS-FACTORIAL HepG2 Assay for human Nuclear Respiratory Factor 1 (NRF1) Orphan Gene (AID 2282987). To be noted: HepG2 NRF1 cis-element reporter, Attagene multiplex; actives raise or lower the signal. In short, it runs like this:
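Using DMSO as baseline, gain- or loss-of-signal was fitted for reporter mRNA levels in HepG2 cells transiently transfected with cis-regulated reporter units. Samples were taken 24 h after dosing and read by RT-PCR with capillary electrophoresis.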

Assay [10] is described as follows: ATG_NFI_CIS: Attagene CIS-FACTORIAL HepG2 Assay for human Nuclear Factor I (NFI) (AID 2282989). Particulars: HepG2 cis-regulatory reporter, NFI response element transcription; actives raise or lower the signal. In short, it runs like this:
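Transient MRTU transfection of HepG2 → 24 h chemical dosing → total RNA, oligo(dT) RT → PCR, 6-FAM primer extension, HpaI cut → capillary electrophoresis. Endpoint fitted bidirectionally relative to DMSO.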

Assay [11] deals with Myc proto-oncogene protein (Homo sapiens) (UniProt P01106). Kind of assay: ATG_Myc_CIS: Attagene CIS-FACTORIAL HepG2 Assay for human Myelocytomatosis (Myc) Proto-Oncogene Transcription Factor (AID 2282990). Particulars: HepG2, Attagene cis-reporter transcription factor activity; actives raise or lower the signal. In short, it runs like this:
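Read-out: fluorescent reporter mRNA fragments resolved by capillary electrophoresis after RT-PCR. Human HepG2 liver cells carried transfected cis-element reporter units and were dosed for 24 h. Gain or loss of signal fitted relative to DMSO baseline.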

Assay [12] in a line: ATG_NF_kB_CIS: Attagene CIS-FACTORIAL HepG2 Assay for human Nuclear Factor Kappa B (NF-kB) (AID 2282991). Particulars: HepG2 Attagene cis-factorial NF-kB reporter mRNA; actives raise or lower the signal. In outline: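 Endpoint from a 52-component multiplexed HepG2 reporter panel: cis-regulated transcription units transiently transfected, 24 h dosing, reporter mRNA quantified by RT-PCR and capillary electrophoresis, scored as increase or decrease against DMSO.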

A short description of assay [13]: ATG_NRF2_ARE_CIS: Attagene CIS-FACTORIAL HepG2 Assay for human Nuclear Factor Erythroid 2 Related Factor 2 (NFR2) response to Antioxidant Response Elements (ARE) (AID 2282992).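 On AC50: reporter mRNA level measured by RT-PCR and capillary electrophoresis fluorescence.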 To be noted: HepG2 Attagene ARE/NRF2 reporter, transcription factor activity; actives raise or lower the signal. In outline:
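HepG2 cells transiently transfected with multiplexed cis-regulated reporter transcription units measure endogenous transcription factor activity. Reporter mRNA at 24 h is quantified by RT-PCR, fluorescent labelling and capillary electrophoresis, with bidirectional fitting relative to DMSO.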

A short description of assay [14]: ATG_Oct_MLP_CIS: Attagene CIS-FACTORIAL HepG2 Assay for human Octamer-Binding Transcription Factor (Oct) (AID 2282993). Particulars: HepG2 Attagene cis-factorial Oct reporter, mRNA; actives raise or lower the signal. In short, it runs like this: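 Transient MRTU transfection of HepG2 → 24 h compound treatment → RNA isolation, reverse transcription, PCR → 6-FAM primer extension, HpaI digest → capillary electrophoresis. Activity fitted both directions against DMSO.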

Assay [15] has as its target Cellular tumor antigen p53 (Homo sapiens) (UniProt P04637). The experiment in a line: ATG_p53_CIS: Attagene CIS-FACTORIAL HepG2 Assay for human p53 Transcription Factor (AID 2282994). Particulars: HepG2 p53 cis-element reporter, Attagene mRNA; actives raise or lower the signal. In outline:
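HepG2 cells transiently transfected with multiplexed cis-regulated reporter transcription units read endogenous TF activity. After 24 h compound exposure, reporter mRNA was quantified by RT-PCR, fluorescent labelling, HpaI digestion and capillary electrophoresis; bidirectional fits versus DMSO baseline.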

Assay [16] is described as follows: BSK_3C_uPAR: BioMAP Diversity Plus: 3C Assay for Urokinase-type plasminogen activator receptor (uPAR) Biomarker Activity (AID 2282998). To be noted: BioMAP 3C HUVEC, uPAR biomarker ELISA; actives raise or lower the signal. In outline:
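ELISA readout of uPAR on human vascular endothelium (umbilical vein primary cells), taken 24 h after chemical dosing. Increases and decreases are both fitted relative to DMSO vehicle.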
A general note: ELISA stands for enzyme-linked immunosorbent assay.

A short description of assay [17]: BSK_3C_VCAM1: BioMAP Diversity Plus: 3C Assay for Vascular cell adhesion molecule 1 (VCAM1) Biomarker Activity (AID 2282999). Particulars: BioMAP 3C HUVEC, VCAM1 ELISA, cytokine-stimulated; actives raise or lower the signal. In outline:
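Human umbilical vein endothelial cells (3C system), biomarker read by ELISA 24 h after dosing; bidirectional fit against DMSO baseline. Cytotoxicity tracked by SRB total-protein staining in parallel cultures at biomarker time.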

A short description of assay [18]: BSK_4H_Eotaxin3: BioMAP Diversity Plus: 4H Assay for Eotaxin 3 Biomarker Activity (AID 2283000).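 On outcome: CCL26 protein level quantified by ELISA in parallel with SRB cytotoxicity check.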 Particulars: primary human endothelial cells (HUVEC); actives raise or lower the signal. In outline:
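Human umbilical vein endothelial cells (BSK_4H system) dosed with test chemical; Eotaxin-3 (CCL26) measured by ELISA 24 h after dosing. Bidirectional curve fitting relative to DMSO negative control as baseline.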

The target of assay [19] is human Peroxisome Proliferator-activated Receptor alpha (PPARa), PPARA (gene 5465) (UniProt Q07869). Kind of assay: ATG_PPARa_TRANS: Attagene TRANS-FACTORIAL HepG2 Assay for human Peroxisome Proliferator-activated Receptor alpha (PPARa) (AID 2283001; active means hit-call score of the fitted dose curve at least 0.9, where 1 is the maximum). In outline:
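Measures transcriptional activity of an exogenous chimeric PPARa-Gal4 protein in transiently transfected HepG2 cells after 24 h dosing. Reporter mRNA quantified via RT-PCR and capillary electrophoresis; DMSO served as negative control.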

The nature of assay [20]: BSK_3C_TissueFactor: BioMAP Diversity Plus: 3C Assay for Tissue Factor Biomarker Activity (AID 2282997). Particulars: BioMAP 3C HUVEC, tissue factor biomarker readout; actives raise or lower the signal. In outline: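 Dosing of human umbilical vein endothelial cells preceded a 24 h incubation. Tissue Factor was then read by ELISA, with increases and decreases both scored relative to DMSO controls.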

Results filed as inconclusive are left out. Activity calls are given as the source filed them. How the source made its calls, unless noted: active means hit-call score of the fitted dose curve at least 0.9, where 1 is the maximum; inactive means score below 0.9.

Sequence of Oxysterols receptor LXR-alpha (Homo sapiens) (Q13133 whole entry, looked up, the tested form may be a part): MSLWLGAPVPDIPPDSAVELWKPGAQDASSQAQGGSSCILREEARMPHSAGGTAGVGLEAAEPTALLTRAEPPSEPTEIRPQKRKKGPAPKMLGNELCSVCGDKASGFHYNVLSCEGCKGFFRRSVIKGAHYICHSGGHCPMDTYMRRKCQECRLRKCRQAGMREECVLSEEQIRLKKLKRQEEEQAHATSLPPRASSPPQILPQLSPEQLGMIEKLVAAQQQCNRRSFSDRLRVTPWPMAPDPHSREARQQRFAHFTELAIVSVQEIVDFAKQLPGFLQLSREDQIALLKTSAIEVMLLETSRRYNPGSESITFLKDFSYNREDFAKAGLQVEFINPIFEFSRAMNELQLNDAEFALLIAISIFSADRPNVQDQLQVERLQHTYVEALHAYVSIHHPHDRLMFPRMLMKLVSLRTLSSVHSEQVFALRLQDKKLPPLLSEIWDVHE
Sequence of Cellular tumor antigen p53 (Homo sapiens) (P04637 whole entry, looked up): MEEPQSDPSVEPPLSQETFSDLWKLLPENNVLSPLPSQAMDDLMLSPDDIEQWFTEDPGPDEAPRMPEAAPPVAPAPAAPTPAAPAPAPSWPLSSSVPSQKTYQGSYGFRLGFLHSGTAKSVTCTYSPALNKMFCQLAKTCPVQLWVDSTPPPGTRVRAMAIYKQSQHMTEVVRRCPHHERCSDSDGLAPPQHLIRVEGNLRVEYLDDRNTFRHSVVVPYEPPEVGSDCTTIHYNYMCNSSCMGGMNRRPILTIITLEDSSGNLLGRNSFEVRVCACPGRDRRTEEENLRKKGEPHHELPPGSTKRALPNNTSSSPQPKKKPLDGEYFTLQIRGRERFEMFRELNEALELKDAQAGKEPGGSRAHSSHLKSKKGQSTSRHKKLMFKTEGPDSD
Sequence of Oxysterols receptor LXR-beta (Homo sapiens) (P55055 whole entry, looked up, the tested form may be a part): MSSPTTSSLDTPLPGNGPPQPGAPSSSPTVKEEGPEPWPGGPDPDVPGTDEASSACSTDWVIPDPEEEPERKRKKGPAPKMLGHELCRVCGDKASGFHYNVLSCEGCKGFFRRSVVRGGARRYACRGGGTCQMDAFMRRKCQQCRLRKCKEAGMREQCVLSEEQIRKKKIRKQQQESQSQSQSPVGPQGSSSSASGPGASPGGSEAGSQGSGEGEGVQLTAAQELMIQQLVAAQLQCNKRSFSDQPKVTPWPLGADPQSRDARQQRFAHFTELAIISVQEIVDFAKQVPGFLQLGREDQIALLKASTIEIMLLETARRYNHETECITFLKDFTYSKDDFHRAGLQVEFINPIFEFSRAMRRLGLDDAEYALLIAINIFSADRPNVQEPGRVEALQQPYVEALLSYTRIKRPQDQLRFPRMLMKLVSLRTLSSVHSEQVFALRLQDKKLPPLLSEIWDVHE
Sequence of Transcriptional activator Myb (Homo sapiens) (P10242 whole entry, looked up): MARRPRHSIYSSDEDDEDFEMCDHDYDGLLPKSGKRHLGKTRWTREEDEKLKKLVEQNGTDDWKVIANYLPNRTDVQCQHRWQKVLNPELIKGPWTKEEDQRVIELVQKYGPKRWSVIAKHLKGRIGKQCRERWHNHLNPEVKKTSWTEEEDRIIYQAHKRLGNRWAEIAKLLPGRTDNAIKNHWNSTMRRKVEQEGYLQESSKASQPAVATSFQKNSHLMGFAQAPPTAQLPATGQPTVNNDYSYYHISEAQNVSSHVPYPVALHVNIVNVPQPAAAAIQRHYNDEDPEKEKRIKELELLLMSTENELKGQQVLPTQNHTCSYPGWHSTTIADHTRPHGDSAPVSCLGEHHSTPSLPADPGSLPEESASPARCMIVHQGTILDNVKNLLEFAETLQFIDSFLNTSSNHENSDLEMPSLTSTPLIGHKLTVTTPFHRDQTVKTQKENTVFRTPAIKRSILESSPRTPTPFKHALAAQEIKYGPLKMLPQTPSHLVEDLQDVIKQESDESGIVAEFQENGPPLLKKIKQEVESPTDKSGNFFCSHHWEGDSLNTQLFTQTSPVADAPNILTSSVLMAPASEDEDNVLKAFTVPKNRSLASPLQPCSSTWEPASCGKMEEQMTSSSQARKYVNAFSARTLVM
Sequence of human Peroxisome Proliferator-activated Receptor alpha (PPARa), PPARA (gene 5465) (Q07869 whole entry, looked up, the tested form may be a part): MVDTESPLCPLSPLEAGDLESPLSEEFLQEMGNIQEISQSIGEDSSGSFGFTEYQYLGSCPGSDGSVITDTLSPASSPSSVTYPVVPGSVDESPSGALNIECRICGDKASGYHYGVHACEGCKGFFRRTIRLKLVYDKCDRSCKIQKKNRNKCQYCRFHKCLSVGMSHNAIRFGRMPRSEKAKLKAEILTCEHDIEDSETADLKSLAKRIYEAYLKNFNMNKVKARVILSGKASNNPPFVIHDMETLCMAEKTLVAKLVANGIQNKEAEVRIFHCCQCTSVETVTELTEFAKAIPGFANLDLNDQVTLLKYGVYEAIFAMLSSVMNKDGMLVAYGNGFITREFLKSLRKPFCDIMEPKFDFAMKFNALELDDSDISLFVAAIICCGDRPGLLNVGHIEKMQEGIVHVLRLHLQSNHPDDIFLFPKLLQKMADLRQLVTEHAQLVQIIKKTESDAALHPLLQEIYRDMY
Sequence of Nuclear respiratory factor 1 (Homo sapiens) (Q16656 whole entry, looked up): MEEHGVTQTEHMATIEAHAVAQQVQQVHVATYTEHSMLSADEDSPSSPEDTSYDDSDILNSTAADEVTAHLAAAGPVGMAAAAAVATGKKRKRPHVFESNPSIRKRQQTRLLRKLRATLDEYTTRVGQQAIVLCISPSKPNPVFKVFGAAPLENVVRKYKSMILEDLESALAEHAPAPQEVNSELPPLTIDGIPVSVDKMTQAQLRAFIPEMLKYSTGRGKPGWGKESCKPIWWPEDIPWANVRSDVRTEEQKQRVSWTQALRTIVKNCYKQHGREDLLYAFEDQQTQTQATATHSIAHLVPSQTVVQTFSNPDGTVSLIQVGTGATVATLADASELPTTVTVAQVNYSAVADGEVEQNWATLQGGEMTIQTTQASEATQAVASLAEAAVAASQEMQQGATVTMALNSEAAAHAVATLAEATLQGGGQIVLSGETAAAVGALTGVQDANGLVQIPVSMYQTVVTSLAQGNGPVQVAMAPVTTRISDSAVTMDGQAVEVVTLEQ
Sequence of Nuclear receptor subfamily 4 group A member 2 (Homo sapiens) (P43354 whole entry, looked up): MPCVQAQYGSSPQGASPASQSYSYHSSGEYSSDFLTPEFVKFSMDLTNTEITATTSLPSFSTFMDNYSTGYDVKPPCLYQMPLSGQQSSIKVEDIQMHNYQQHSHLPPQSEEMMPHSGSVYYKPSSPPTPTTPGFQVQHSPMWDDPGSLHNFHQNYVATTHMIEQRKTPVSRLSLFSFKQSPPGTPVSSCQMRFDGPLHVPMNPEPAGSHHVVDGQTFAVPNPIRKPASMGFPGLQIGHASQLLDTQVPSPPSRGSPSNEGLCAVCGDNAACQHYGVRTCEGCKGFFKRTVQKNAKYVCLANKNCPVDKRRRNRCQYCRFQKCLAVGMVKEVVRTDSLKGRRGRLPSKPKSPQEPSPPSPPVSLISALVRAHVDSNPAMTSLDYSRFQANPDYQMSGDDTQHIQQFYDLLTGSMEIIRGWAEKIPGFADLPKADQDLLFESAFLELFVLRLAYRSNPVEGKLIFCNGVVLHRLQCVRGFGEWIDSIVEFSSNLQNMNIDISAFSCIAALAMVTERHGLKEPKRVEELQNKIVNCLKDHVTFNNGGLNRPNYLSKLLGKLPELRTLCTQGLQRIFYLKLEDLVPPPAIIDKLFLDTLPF
Sequence of Glucocorticoid receptor (Homo sapiens) (P04150 whole entry, looked up, the tested form may be a part): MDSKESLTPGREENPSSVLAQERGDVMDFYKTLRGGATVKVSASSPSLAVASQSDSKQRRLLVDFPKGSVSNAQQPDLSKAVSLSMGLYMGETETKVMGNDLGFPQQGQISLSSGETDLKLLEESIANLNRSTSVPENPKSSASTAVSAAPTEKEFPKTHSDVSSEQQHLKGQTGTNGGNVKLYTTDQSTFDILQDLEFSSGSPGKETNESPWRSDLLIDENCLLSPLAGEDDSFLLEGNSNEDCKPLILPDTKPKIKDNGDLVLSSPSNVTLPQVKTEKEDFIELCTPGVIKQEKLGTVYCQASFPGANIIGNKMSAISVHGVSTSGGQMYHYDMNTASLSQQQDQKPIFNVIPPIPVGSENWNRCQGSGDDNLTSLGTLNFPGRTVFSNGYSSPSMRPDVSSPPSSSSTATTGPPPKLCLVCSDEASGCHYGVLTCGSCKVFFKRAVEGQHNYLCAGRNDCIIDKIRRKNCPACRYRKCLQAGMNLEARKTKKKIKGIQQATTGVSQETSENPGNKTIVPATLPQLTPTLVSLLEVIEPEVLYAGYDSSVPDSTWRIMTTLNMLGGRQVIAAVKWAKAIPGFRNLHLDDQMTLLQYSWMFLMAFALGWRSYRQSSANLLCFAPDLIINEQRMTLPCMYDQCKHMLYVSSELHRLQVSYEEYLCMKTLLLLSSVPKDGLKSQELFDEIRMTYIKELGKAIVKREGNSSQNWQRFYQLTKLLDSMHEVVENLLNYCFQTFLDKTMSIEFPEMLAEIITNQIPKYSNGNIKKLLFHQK
Sequence of Myc proto-oncogene protein (Homo sapiens) (P01106 whole entry, looked up, the tested form may be a part): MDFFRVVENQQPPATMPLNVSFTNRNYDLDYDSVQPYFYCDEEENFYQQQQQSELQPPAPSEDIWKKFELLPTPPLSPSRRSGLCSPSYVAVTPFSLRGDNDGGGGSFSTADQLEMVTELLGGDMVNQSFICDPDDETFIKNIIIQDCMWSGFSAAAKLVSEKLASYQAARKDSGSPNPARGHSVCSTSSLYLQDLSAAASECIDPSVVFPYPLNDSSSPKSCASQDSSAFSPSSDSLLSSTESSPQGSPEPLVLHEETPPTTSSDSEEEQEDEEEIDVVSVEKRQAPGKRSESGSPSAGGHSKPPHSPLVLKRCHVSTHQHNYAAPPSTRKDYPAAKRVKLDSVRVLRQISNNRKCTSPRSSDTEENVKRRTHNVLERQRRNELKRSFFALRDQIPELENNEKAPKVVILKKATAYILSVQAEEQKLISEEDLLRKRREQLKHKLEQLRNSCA

Take `Cc1cc(N=Nc2ccccc2C)ccc1N`: the result in assay [1], in [2], in assay [3], in assay [4], in assay [5] and in [6] was inactive. Moreover, the compound was classed as inactive in assay [7], in [8], in assay [9], in assay [10], in assay [11] and in assay [12]. In addition, the compound was called inactive in assay [15], in assay [17] and in assay [19]. Besides, the AC50 (in general, the concentration at which the activity in the assay is half-maximal) was 7.21 µM (active) in assay [13], 20.4 µM (active) in [14], 10.4 µM (active) in [16] and 14.2 µM (active) in [18].
For the compound `Oc1ccccc1Cl`, the call in [1], in [4], in [5], in assay [6], in assay [7] and in assay [8] was inactive. The outcome in assay [9], in assay [10], in assay [11], in assay [12], in [14] and in [15] was inactive. Also, the outcome in assay [16], in assay [17], in assay [18] and in assay [19] was inactive. The AC50 in [13] is 52 µM (active).
As to `CC(C)(O)c1cnn2c(-c3ccc(F)c(-c4c(F)cccc4C#N)c3)cnc2n1`, the compound was classed as inactive in assay [1], in assay [6], in assay [8], in assay [10], in assay [11] and in assay [12]. For the same compound, the result in [14] and in assay [19] was inactive. For the same compound, the AC50 is 14.5 µM (active) in assay [2]; 8.4 µM (active) in assay [9]; 19.8 µM (active) in assay [13]; 8.54 µM (active) in [15]; 31.3 µM (active) in assay [16]; 35.3 µM (active) in assay [17]. In [18], the AC50 is 33.6 µM (active).
Turning to `Nc1ccc(Cl)cc1N`, the compound was classed as inactive in [1], in assay [2], in assay [3], in [4], in assay [5] and in assay [6]. Moreover, the compound was classed as inactive in [7], in [8], in [9], in assay [10], in [11] and in assay [12]. Further, the outcome in [20], in [16] and in assay [19] was inactive. For the same compound, the AC50 in assay [13] was 5.68 µM (active); in assay [14], 29.5 µM (active); in assay [15], 8.6 µM (active); in assay [17] it was 4.34 µM (active); in assay [18], 2.15 µM (active).
For the compound `c1ccc2c(c1)oc1ccccc12`, the result in assay [1], in assay [4], in [5], in [6], in assay [7] and in [8] was inactive. The compound was called inactive in assay [9], in assay [10], in assay [11], in assay [12], in [13] and in assay [14]. Also, the compound was classed as inactive in [15], in assay [20], in assay [17], in [18] and in [19].
For `CCCCCCCCCCCCCN1CC(C)OC(C)C1` (configuration not stated), the result in assay [1], in [3], in [5], in assay [7], in assay [8] and in assay [9] was inactive. The compound was classed as inactive in assay [10], in [11], in assay [14], in assay [15], in [20] and in [17]. In [18], the result was inactive. Further, the AC50 in assay [13] was 47 µM (active).
